Results reported in PubChem BioAssay (EPA / NIEHS).
Results filed as inconclusive are left out. Activity calls are given as the source filed them. Rule for the calls: active = hit-call score of the fitted dose curve at least 0.9, where 1 is the maximum; inconclusive = response in the unintended direction; inactive = score below 0.9.

Assay: Tanguay_ZF_120hpf_SOMI_legacy: (Legacy) Oregon State University Tanguay Lab 120 Hour Post-fertilization zebrafish Assay for Somite Malformation (AID 2283647)
In short: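 Binary somite-defect scoring at 120 hpf, omitted for embryos that died, in wild-type (Tropical 5D) zebrafish with chorion removed by pronase at 4 hpf; static exposure began 6 hpf, single embryos per well, 28C, 0.64% DMSO; fitted positive versus DMSO.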

SMILES	outcome	AC50
CC(C)(O)c1ccc(CNC(=O)c2cccnc2Oc2ccc(F)cc2)cc1	inactive	–
Cc1cn([C@H]2C=C[C@@H](CO)O2)c(=O)[nH]c1=O	inactive	–
COC(=O)[C@H]1[C@H]2C[C@@H]3c4[nH]c5cc(OC)ccc5c4CCN3C[C@H]2C[C@@H](OC(=O)c2cc(OC)c(OC)c(OC)c2)[C@@H]1OC	inactive	–
NC=O	inactive	–
CC(=O)O	inactive	–
CC1=C(C)S(=O)(=O)CCS1(=O)=O	inactive	–
OCC(CO)n1cnc(-c2ccc(F)cc2)c1-c1ccnc(Oc2ccccc2)n1	inactive	–
NCCOCCOCCN	inactive	–
Cc1cc(SC2=C(O)C[C@@](CCc3ccc(N)cc3)(C(C)C)OC2=O)c(C(C)(C)C)cc1CO	inactive	–
O=C(O)c1cccnc1	inactive	–
O=C(NS(=O)(=O)/C=C/c1cccs1)c1ccc(F)cc1Br	inactive	–
Nc1nc(Cl)nc2c1ncn2[C@H]1C[C@H](O)[C@@H](CO)O1	inactive	–
C/C=C/c1ccc(OC)cc1	inactive	–
C=CCc1ccc(OC)c(OC)c1	inactive	–
CC(C)(C)c1ccccc1	inactive	–
S=c1[nH]c2ccccc2s1	–	44.5 µM (active)
CC1(C)C(=O)NC(=O)N1CO	inactive	–
COC(=O)CCCC(=O)OC	inactive	–
CC(=O)[C@@]1(O)CC[C@H]2[C@@H]3CCC4=CC(=O)CC[C@]4(C)[C@H]3CC[C@@]21C	inactive	–
CCCCCCC(C=O)=Cc1ccccc1	inactive	–
O=C1c2c(O)cccc2Cc2cccc(O)c21	inactive	–
Oc1ccc(O)cc1	inactive	–
CC(N)=O	inactive	–
CSc1ccc(Oc2ccc(S(N)(=O)=O)cc2CN(C)C)cc1C	inactive	–
CC(=O)O[C@]1(C(C)=O)CC[C@H]2[C@@H]3C=C(Cl)C4=CC(=O)[C@@H]5C[C@@H]5[C@]4(C)[C@H]3CC[C@@]21C	inactive	–

Assay: Tanguay_ZF_120hpf_PFIN_legacy: (Legacy) Oregon State University Tanguay Lab 120 Hour Post-fertilization zebrafish Assay for Pectoral Fin Malformation (AID 2283648);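 note: each larva judged yes or no for fin defect by brightfield with dead larvae skipped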
In short: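 Binary pectoral fin malformation call at 120 hpf by brightfield microscopy; 5D wild-type zebrafish, chorion removed at 4 hpf, one embryo per well from 6 hpf, static exposure at 28C; DMSO (0.64% final) as baseline.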

SMILES	outcome	AC50
CC(C)(O)c1ccc(CNC(=O)c2cccnc2Oc2ccc(F)cc2)cc1	inactive	–
Cc1cn([C@H]2C=C[C@@H](CO)O2)c(=O)[nH]c1=O	inactive	–
COC(=O)[C@H]1[C@H]2C[C@@H]3c4[nH]c5cc(OC)ccc5c4CCN3C[C@H]2C[C@@H](OC(=O)c2cc(OC)c(OC)c(OC)c2)[C@@H]1OC	inactive	–
NC=O	inactive	–
CC1=C(C)S(=O)(=O)CCS1(=O)=O	inactive	–
NCCOCCOCCN	inactive	–
Cc1cc(SC2=C(O)C[C@@](CCc3ccc(N)cc3)(C(C)C)OC2=O)c(C(C)(C)C)cc1CO	inactive	–
C#CC(O)C(CC)CCCC (stereo unspecified)	inactive	–
O=C(O)c1cccnc1	inactive	–
O=C(NS(=O)(=O)/C=C/c1cccs1)c1ccc(F)cc1Br	inactive	–
Nc1nc(Cl)nc2c1ncn2[C@H]1C[C@H](O)[C@@H](CO)O1	inactive	–
C/C=C/c1ccc(OC)cc1	inactive	–
C=CCc1ccc(OC)c(OC)c1	inactive	–
COc1ccc(OC(F)(F)F)cc1CN[C@H]1CCCN[C@H]1c1ccccc1	inactive	–
CC(C)(C)c1ccccc1	inactive	–
S=c1[nH]c2ccccc2s1	–	10.4 µM (active)
CC(C)c1cccc(C(C)C)c1NC(=O)NS(=O)(=O)c1cc(C(C)(C)O)co1	inactive	–
CC1(C)C(=O)NC(=O)N1CO	inactive	–
COC(=O)CCCC(=O)OC	inactive	–
CC(=O)[C@@]1(O)CC[C@H]2[C@@H]3CCC4=CC(=O)CC[C@]4(C)[C@H]3CC[C@@]21C	inactive	–
CCCCCCC(C=O)=Cc1ccccc1	inactive	–
COC(=O)CCC(=O)OC	inactive	–
Oc1ccc(O)cc1	inactive	–
CC(N)=O	inactive	–
CSc1ccc(Oc2ccc(S(N)(=O)=O)cc2CN(C)C)cc1C	inactive	–
CCCCC(CC)CO (stereo unspecified)	inactive	–
